Out of some 330,000 compounds screened, about 1,300 (0.39%) were called active.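 The calls were made as follows: active = inhibition of 50% or more; inactive = inhibition below 50%.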 The entries come from a sample that favours actives as a whole.
Assay: blockers of yeast NLRP3/ASC/caspase-1 reporter – luminescence, uHTS, primary screen (AID 2825);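 also: plate controls were induced DMSO wells for no effect and uninduced yeast grown without galactose for full effect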
Details: Yeast reconstituted NLRP3/ASC/caspase-1, beta-gal luminescence, 24 h; at 10 µM; stronger effect = higher value

| Structure (SMILES) | inhibition |
| --- | --- |
| N#Cc1nc(COc2ccc(Cl)cc2)oc1N1CCCC1 | 55.6% (active) |
| CC(C)n1c(-c2cccs2)nc2ccccc21 | 19% (inactive) |
| CC(NC(=O)c1ccco1)C(=O)Nc1nc(-c2ccccn2)cs1 (centres undefined) | 6.56% (inactive) |
| Cc1cc(C(=O)OCC(=O)Nc2nccs2)c2ccccc2n1 | 10.4% (inactive) |
| CCCN(CC1CC1)C(=S)NC(=O)c1ccccc1Br | 50.5% (active) |
| CN(c1ccccc1)S(=O)(=O)c1ccc2[nH]c(=O)[nH]c2c1 | 25.4% (inactive) |
| O=C(c1[nH]ncc1-c1ccc(Cl)cc1)C1CO1 (centres undefined) | 2.92% (inactive) |
| COC(=O)CCNC(=O)c1ccc2[nH]c(C)c(C)c2c1 | -4.49% (inactive) |
| Cc1cc(NC(=O)CN2C(=O)NC(C)(CCc3ccccc3)C2=O)no1 (centres undefined) | -3.27% (inactive) |
| CC(C)c1ccc(N2CC(C(=O)Nc3nccs3)CC2=O)cc1 (centres undefined) | 9.7% (inactive) |
| O=C(Nc1cc(S(=O)(=O)N2CCCCC2)ccc1Cl)C1COc2ccccc2O1 (centres undefined) | 4.78% (inactive) |
| CCn1c(=O)c(C(=O)NCc2ccc3c(c2)OCO3)c(O)c2ccccc21 | 17.1% (inactive) |
| O=C(/C=C/c1ccc(OCc2c(F)cccc2Cl)cc1)N1CCOCC1 | 28.2% (inactive) |
| COc1cnn(-c2ccc([N+](=O)[O-])cc2)c(=O)c1Cl | -39.9% (inactive) |
| O=C(Nc1ccccc1C(F)(F)F)c1cc(-c2ccc(O)cc2)on1 | 32% (inactive) |
| CC(NCc1nc2ccccc2n1C)C12CC3CC(CC(C3)C1)C2 (centres undefined) | 30% (inactive) |
| CCNC(=O)c1cccc(NC(=O)C2CC(=O)N(CCc3ccccc3)C2)c1 (centres undefined) | 0.384% (inactive) |
| CC(=O)C12CC(C)=C(C)CC1CC1C3CCC4=CC(=O)CCC4(C)C3CCC12C (centres undefined) | -1.41% (inactive) |
| Cc1ccc(OCc2nc(C#N)c(N3CCCC3)o2)cc1 | 63% (active) |
| Cc1c(Cl)c([N+](=O)[O-])nn1CCCC(=O)NC(C)c1ccccc1 (centres undefined) | 7.95% (inactive) |
| N#Cc1nc(Cc2ccccc2)oc1NCCc1ccccc1 | 53.8% (active) |
| CC(CCc1ccc(O)cc1)NCc1ccc(Cl)cc1Cl (centres undefined) | 21.7% (inactive) |
| CCCn1nc(C(=O)N2CCCc3ccccc32)c2ccccc2c1=O | 12.6% (inactive) |
| Fc1ccccc1-c1cc2cc3c(cc2cn1)OCO3 | 57.2% (active) |

| Structure (SMILES) | inhibition |
| --- | --- |
| Cn1c(N)c(C(=O)COC(=O)c2cccc(S(=O)(=O)N3CCOCC3)c2)c(=O)n(C)c1=O | 3.26% (inactive) |
| COc1ccc(C(=O)c2c(C)c(CCC#N)n3ccccc23)c(OC)c1 | 3.12% (inactive) |
| Cc1ccnc(Nc2nc3ccccc3s2)n1 | 53.7% (active) |
| CCOC(OCC)c1ccc(/C=C\c2nccc(N)n2)cc1 | 14.7% (inactive) |
| Cc1cc(C)nc(N/N=C/c2c(CO)cnc(C)c2O)n1 | 15.2% (inactive) |
| CCc1cccc(OC2OC(CO)C(O)C(O)C2NC(C)=O)c1 (centres undefined) | -4.24% (inactive) |
| Cn1c(COc2ccc(Cl)cc2)nc2ccccc2c1=O | 35.3% (inactive) |
| CCN(CC)CCCSc1nc2ccccc2s1 | 15.5% (inactive) |
| CCn1c(=S)sc2c(=O)n(CC(=O)Nc3ccc(OC)cc3)c(C)nc21 | 18.2% (inactive) |
| COc1ccc(CNC(=O)COC(=O)/C=C/c2ccc(S(=O)(=O)N3CCOCC3)cc2)cc1 | -4.76% (inactive) |
| Cc1nc2ccccc2nc1N/N=C/c1ccc(O)cc1O | 2.73% (inactive) |
| O=C(Nc1nnc(C2CC2)s1)c1ccccn1 | 7.63% (inactive) |
| COc1cc(NC(=O)c2cc([N+](=O)[O-])ccc2Br)ccc1NC(=O)c1ccco1 | 20.7% (inactive) |
| CCOc1ccc(N(C(=O)c2snc(C(N)=O)c2N)C(C(=O)NCC2CCCO2)c2c[nH]c3ccccc23)cc1 (centres undefined) | 10.6% (inactive) |
| O=c1[nH]c(CCl)nc2cc(-c3ccc(Cl)cc3)sc12 | 2.25% (inactive) |
| COc1cc(OC)c(C(=S)N2CCCC2)cc1OC | 16% (inactive) |
| CCc1ccc(-c2nnn(Cc3nc4ccccc4s3)n2)cc1 | 31.8% (inactive) |
| CCOc1ccc(C2/C(=C(/O)c3ccc4c(c3)CC(C)O4)C(=O)C(=O)N2CCCn2ccnc2)cc1 (centres undefined) | 15.6% (inactive) |
| Cc1cccc(NC(=O)c2ccc([N+](=O)[O-])o2)c1 | -4.88% (inactive) |
| O=C1CC2(CCCC2)C(=O)N1CN1CCN(S(=O)(=O)c2ccc(F)cc2F)CC1 | 20.4% (inactive) |
| S=C(Nc1cccc(Cl)c1)Nc1ccc2c(c1)OCCO2 | 15% (inactive) |
| COCCNC(=O)CCCn1c(=O)c2ccccc2n(Cc2cccc([N+](=O)[O-])c2)c1=O | -0.805% (inactive) |
| COc1cccc(C(=O)Oc2cc(C)[nH]c(=O)c2[N+](=O)[O-])c1 | 16% (inactive) |
| Cc1cc(C(=O)COc2ccc(Br)cc2F)c(C)n1C1CC1 | 58.4% (active) |

| Structure (SMILES) | inhibition |
| --- | --- |
| CCCCCCCCCCCC(=O)O | 12.3% (inactive) |
| COCCN1CCn2c(nc3cc(NS(C)(=O)=O)ccc32)C1 | 10.9% (inactive) |
| CC(C)C(=O)N1CCN(CCN=CC2=C(O)CC(c3ccco3)CC2=O)CC1 (centres undefined) | 60.8% (active) |
| O=S(=O)(c1ccc(Cl)cc1)c1nc(-c2ccco2)oc1N1CCCCC1 | 22.9% (inactive) |
| COc1cc(OC)cc(C(=O)Nc2ccc(-c3nc4ccccc4o3)c(O)c2)c1 | 10.3% (inactive) |
| COc1ccc(Cc2nnc(N/N=C/c3ccccc3O)[nH]c2=O)cc1OC | 9.67% (inactive) |
| CC(C)Cc1cc(C(=O)Nc2cc(Br)ccc2O)no1 | 29.5% (inactive) |
| Cc1ccc(O)c(NC(=O)c2cc(-c3ccco3)on2)c1 | 56.4% (active) |
| Cc1ccc2[nH]c3c(=O)n(CC(=O)NCCc4ccc(Cl)cc4)ncc3c2c1 | 1.78% (inactive) |
| CCOc1ccc(-n2c(SCC(=O)OC)nc3sc4c(c3c2=O)CCN(C)C4)cc1 | -6.96% (inactive) |
| Cn1nccc1/C=N\NC(=O)c1ccc(Cl)cc1 | 19.2% (inactive) |
| O=C1CSC(=S)N1c1ccc(O)cc1 | 81.7% (active) |
| COc1ccc(-c2oc(/N=C/N3CCCC3)c(C#N)c2-c2ccc(OC)cc2)cc1 | 15.6% (inactive) |
| O=C(CCC(=O)c1cccs1)Nc1nc2ccccc2s1 | 3.03% (inactive) |
| Cn1c(=NC(=O)c2ccco2)sc2cccc(F)c21 | 51% (active) |
| Cc1cccc(C(=O)OC(C)C(=O)NC2CCCc3ccccc32)c1O (centres undefined) | 11.6% (inactive) |
| CCOc1cc(/C=N/NC(=O)OC)ccc1OCCSc1ccc(Cl)cc1 | 33.5% (inactive) |
| Cc1ccc(OCc2nc3ccccc3n2C)cc1 | 62.3% (active) |
| O=C(O)C1CCCN1C1=NS(=O)(=O)c2ccccc21 (centres undefined) | -1.91% (inactive) |
| CC(C)(c1ccccc1)c1ccc(OCCN2CCCC2)cc1 | 31.2% (inactive) |
| Cc1cc(C)c(/C=C2\C(=O)Nc3ccccc32)[nH]1 | 55.4% (active) |
| CCN(CC)C(=O)CSc1ncnc2c1cnn2-c1ccccc1 | 35.5% (inactive) |
| Cc1ccccc1N1CCN(S(=O)(=O)c2ccc3ccccc3c2)CC1 | 2.32% (inactive) |
| Cc1cc(NC(=O)c2ccc(F)cc2)ccc1NC(=O)c1ccco1 | 12.3% (inactive) |

| Structure (SMILES) | inhibition |
| --- | --- |
| O=C(CN1C(=O)C2C3C=CC(C3)C2C1=O)Nc1nc(-c2ccccn2)cs1 (centres undefined) | 2.29% (inactive) |
| Cc1ccc2nsnc2c1S(=O)(=O)N1CCCC1C(=O)O (centres undefined) | 14.6% (inactive) |
| Cc1cccc(C)c1NC(=O)CCS(=O)(=O)c1cccc2nsnc12 | -0.246% (inactive) |
| N#CC1(NC(=O)COC(=O)Cc2n[nH]c(=O)c3ccccc23)CCCCC1 | 17.9% (inactive) |
| COc1ccc(Oc2coc3cc(OC(=O)c4cncc(Br)c4)ccc3c2=O)cc1 | 2.36% (inactive) |
| COc1cc(N2C(=O)CSC2=S)cc(OC)c1OC | 58.3% (active) |
| NC(=O)N1CCCC1C(=O)Nc1ccc(Cl)c(Cl)c1 (centres undefined) | -1.49% (inactive) |
| C#CCN1CC(C)/C(=N/O)CC1C (centres undefined) | 8.21% (inactive) |
| O=C(CC(Cc1ccccc1)C(=O)O)NCCc1ccc2c(c1)OCO2 (centres undefined) | 20.5% (inactive) |
| Cc1onc(-c2c(Cl)cccc2Cl)c1C(=O)c1c[nH]c(C(=O)NC2CC2)c1 | 12.6% (inactive) |
| COc1ccc(NS(=O)(=O)c2cc3c(cc2C)N(C(C)=O)CCO3)cc1 | 25.6% (inactive) |
| O=c1[nH]oc(O)c1-c1ncc(C(F)(F)F)cc1Cl | 6.26% (inactive) |
| O=[N+]([O-])c1c(NCCO)cc(Sc2nc3ccccc3s2)c2nonc12 | 55.2% (active) |
| O=C(CSc1nnc(-c2ccccc2O)o1)NC1CCCCC1 | 35.2% (inactive) |
| Cc1sc2c(c1C)c(=O)n(-c1ccccc1)c1nncn21 | 2.84% (inactive) |
| C[C@@H]1C[C@@H]2O[C@H]2/C=C\C=C\C(=O)Cc2c(Cl)c(O)cc(O)c2C(=O)O1 | 53.1% (active) |
| CCn1nc(C)c(NC(=O)/C=C/c2ccc(OC)c(COc3ccc(Br)cc3)c2)c1C | 7.05% (inactive) |
| CC[C@@H](C)[C@H](NC(=O)CCc1c(C)c2cc3c4c(oc3c(C)c2oc1=O)CCCC4)C(=O)O | 17.7% (inactive) |
| O=C(CSc1ccc(-c2ccc(-n3cccn3)cc2)nn1)Nc1ccc([N+](=O)[O-])cc1 | 51.4% (active) |
| COCCN(C(=O)CC1CCCCC1)c1c(N)n(CC(C)C)c(=O)[nH]c1=O | 6.27% (inactive) |
| Cc1ccc(CNC(=O)Cn2cnc(S(=O)(=O)N3CCCCC3)c2)o1 | 4.74% (inactive) |
| CCc1noc(C)c1C(=O)Nc1nc(-c2ccccc2)cs1 | 45.9% (inactive) |

Source: PubChem BioAssay AID2825 (Sanford-Burnham Center for Chemical Genomics, 2010)
